Screening results from PubChem.
RORgamma inh: blocks mouse ROR gamma transcriptional activity | 310,000 compounds, 5.4% hits | AID 2551 | P51450 | Potency, µM (doses to about 53.6 µM), actives largely listed as inhibitors | Drosophila S2 Gal4-RORgamma UAS-luciferase reporter, 20 h; also: nearly all actives have a fitted effect of over 60% in size
Target sequence (P51450 whole entry, looked up, the tested form may be a part): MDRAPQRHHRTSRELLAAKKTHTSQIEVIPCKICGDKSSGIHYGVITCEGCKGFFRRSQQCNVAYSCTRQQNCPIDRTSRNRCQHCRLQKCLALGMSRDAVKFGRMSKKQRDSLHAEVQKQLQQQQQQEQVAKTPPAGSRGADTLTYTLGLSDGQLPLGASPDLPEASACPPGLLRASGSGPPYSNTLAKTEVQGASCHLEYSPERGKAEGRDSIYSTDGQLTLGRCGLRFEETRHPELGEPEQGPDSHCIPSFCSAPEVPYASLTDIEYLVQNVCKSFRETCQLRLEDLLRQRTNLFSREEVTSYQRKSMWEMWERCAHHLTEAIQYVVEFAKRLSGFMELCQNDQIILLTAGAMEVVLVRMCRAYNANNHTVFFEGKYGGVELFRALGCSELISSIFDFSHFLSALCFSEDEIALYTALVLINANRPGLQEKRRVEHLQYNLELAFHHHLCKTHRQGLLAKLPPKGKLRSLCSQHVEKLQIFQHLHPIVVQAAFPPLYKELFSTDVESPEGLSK
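Drosophila Schneider cells stably carrying a metallothionein-driven Gal4 DBD–ROR gamma fusion and a UAS-Photinus luciferase reporter were exposed to compound for 1 hr, then induced with copper sulfate (700 uM final) for 20 hr at ambient temperature before luminescence reading.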
IL-1B inflam inh: blocks inflammasome-driven IL-1 beta release; AID 743279; activity change, % at 57.5 µM; THP-1 LPS/ATP IL-1B secretion, AlphaLISA, 16 h; stronger effect = lower value; 360,000 compounds, 4.7% hits; in the data active = activity change below about -50%; inconclusive = mostly about -30% to -49%
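Secreted IL-1B measured by AlphaLISA bead assay after 16 h compound exposure of THP-1 cells; compounds (final up to 57.5 uM) added 1 h before LPS (250 ng/mL) and ATP (1.25 mM) stimulation; lower signal means less secretion.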
DT40 TDP1 CPT: growth inhibition of DT40 Tdp1-/-;hTDP1 cells with camptothecin (screen for TDP1 inhibitors). 420,000 compounds, 12% hits. chicken DT40 Tdp1-/-;hTDP1 cells + 20 nM CPT, ATP luminescence, 48 h. Potency, µM (series often up to 46.2 µM), actives largely listed as inhibitors. AID 686979; also: nearly all actives have a fitted effect of over 55% in size
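Chicken DT40 Tdp1-/- cells stably complemented with human TDP1 were seeded at 400 cells/well in medium containing 20 nM camptothecin, exposed to pin-transferred compounds, and grown at 37 °C for at least 48 hr. Viability was read as ATP luminescence.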
Gal4-VP16 FLuc: counter-screen for ROR gamma inhibitors: Gal4-VP16 reporter; Drosophila S2 Gal4-VP16 UAS-luciferase, luminescence, 20 h; Potency, µM (series often up to 53.6 µM), usual class: inhibitors; 310,000 compounds, 3.5% hits;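 also: Gal4-VP16 expression switched on by copper sulfate through the metallothionein promoter; nearly all actives have a fitted effect of over 50% in size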
DT40 TDP1 no CPT: qHTS for Inhibitors of human tyrosyl-DNA phosphodiesterase 1 (TDP1): qHTS in cells in absence of CPT; DT40 Tdp1-/- hTDP1 cells, no CPT, ATP luminescence, 48 h; Potency, µM (titrated, usually from 46.2 µM), most hits filed as inhibitors; 420,000 compounds, 15% hits; AID 686978, 2013; also: nearly all actives have a fitted effect of over 55% in size
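No-CPT arm: Tdp1-/-;hTDP1 DT40 cells (400/well) plus compounds, incubated ≥48 hr at 37 °C. Readout CellTiter-Glo luminescence.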
ELG1 DNA repair: blocks ELG1-dependent DNA repair in HEK293T cells. Potency, µM (series often up to 46.1 µM), hits mostly inhibitors. 330,000 compounds, 2.3% hits. HEK293T ELG1-luciferase reporter, luminescence, 16 h; DNA damage induced by 5-fluorouridine. AID 504467; also: nearly all actives have a fitted effect of over 55% in size
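Overnight (16 hr) co-exposure of 2,000 cells/well to 5-fluorouridine and compound at 37 °C preceded detection. Luciferase was quantified via ONE-Glo luminescence; loss of signal denotes inhibition.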
Each line names hits and unclear results; the compound was inactive in the other large screens. This is a sample that favours compounds with a hit; in the whole collection about 21% have one here. Unless noted, calls follow the shape of the dose curve; as a rule, active = well fitted curve in the direction sought with a large enough effect; inconclusive = small, poorly fitted or top-dose-only effect, or another doubt; inactive = no such curve, though single readings can be large; an effect the other way counts as inactive or inconclusive.

O=c1c2cnn(-c3ccccc3)c2nc(-c2cccs2)n1-c1cccc(Cl)c1	DT40 TDP1 CPT 15µM, DT40 TDP1 no CPT 9.2µM, ELG1 DNA repair 15µM
CC1CCc2[nH]c3ccc(C(=O)N(C)CC(=O)Nc4ccccc4C(F)(F)F)cc3c2C1 (stereo not given)	DT40 TDP1 CPT inconclusive, DT40 TDP1 no CPT inconclusive, ELG1 DNA repair inconclusive (no result: RORgamma inh, Gal4-VP16 FLuc)
O=C(Nc1ccc2ccccc2c1)c1ccccc1Cl	DT40 TDP1 CPT inconclusive, DT40 TDP1 no CPT inconclusive (no result: RORgamma inh, Gal4-VP16 FLuc, ELG1 DNA repair)
COc1ccc(S(=O)(=O)N2CCCCC2)cc1NC(=O)CN(C)C1CCCCC1	IL-1B inflam inh -70, DT40 TDP1 CPT inconclusive, DT40 TDP1 no CPT inconclusive
CCOC(=O)NC(=O)/C(C#N)=N\Nc1cccc(Cl)c1	DT40 TDP1 CPT 23.1µM, DT40 TDP1 no CPT 20.6µM, ELG1 DNA repair inconclusive
CCCCN(CC)CCCNC(=O)c1cc2cc3ccc(C)cc3nc2o1	none (no result: IL-1B inflam inh)
CCOc1ccccc1NC(=O)CN(c1ccc(OC)cc1)S(=O)(=O)c1c(C)noc1C	DT40 TDP1 CPT 2.9µM, DT40 TDP1 no CPT 3.3µM
COc1cccc(C2CC(c3cccs3)=NN2C(=O)c2ccco2)c1O (stereo not given)	RORgamma inh 5.6µM
O=S(=O)(N/N=C\c1c(F)cccc1Cl)c1ccc(Cl)cc1	DT40 TDP1 CPT 13µM, DT40 TDP1 no CPT inconclusive
COc1ccccc1N1CCN(CCn2c(=O)c3c(c4ccccc4n3C)n(C)c2=O)CC1	none (no result: RORgamma inh, IL-1B inflam inh, Gal4-VP16 FLuc, ELG1 DNA repair)
COc1ccc(N2CCN(C(=O)CCCSc3nc4ccccc4[nH]3)CC2)cc1	DT40 TDP1 CPT inconclusive, DT40 TDP1 no CPT inconclusive, ELG1 DNA repair 23µM
COc1ccc2nc(Sc3c([N+](=O)[O-])nc(C)n3Cc3ccccc3)[nH]c2c1	RORgamma inh inconclusive, IL-1B inflam inh -80.2, DT40 TDP1 CPT 18.4µM, DT40 TDP1 no CPT 23.1µM
CCOc1ccccc1NC(=O)CN(c1cc(C)cc(C)c1)S(=O)(=O)c1c(C)noc1C	none
CCOc1cc(/C=C/c2cc(C(=O)O)c3ccccc3n2)ccc1O	RORgamma inh inconclusive, Gal4-VP16 FLuc inconclusive, ELG1 DNA repair inconclusive
C(=NN1CCCCCC1)c1ccc2c(c1)OCO2	none (no result: RORgamma inh, Gal4-VP16 FLuc, ELG1 DNA repair)
CCc1ccc(C2c3c(-c4ccccc4O)n[nH]c3C(=O)N2Cc2cccnc2)cc1 (stereo not given)	DT40 TDP1 CPT 16µM, DT40 TDP1 no CPT inconclusive (no result: RORgamma inh, IL-1B inflam inh, Gal4-VP16 FLuc, ELG1 DNA repair)
CN1CCN(Cc2ccc(Sc3ccc(Cl)cc3)c([N+](=O)[O-])c2)CC1	IL-1B inflam inh -92, DT40 TDP1 CPT inconclusive, DT40 TDP1 no CPT 15µM, ELG1 DNA repair inconclusive
COc1cc(C(=O)Oc2ccc(/C=N/NC(=O)c3ccncc3)cc2)cc(OC)c1OC	none
C=CCNC(=S)NCc1ccccc1OC	RORgamma inh 11.2µM, Gal4-VP16 FLuc inconclusive
CCC(=O)NNC(=O)c1cc(COc2cc(Cl)cc(Cl)c2)on1	none
CCn1c(SCC(=O)N2c3ccccc3Sc3ccccc32)nnc1-c1ccco1	IL-1B inflam inh inconclusive, ELG1 DNA repair inconclusive
CN(Cc1ccco1)c1ccnc(-c2cccc(C#N)c2)n1	DT40 TDP1 CPT inconclusive, Gal4-VP16 FLuc inconclusive, DT40 TDP1 no CPT inconclusive (no result: IL-1B inflam inh, ELG1 DNA repair)
CCN1/C(=C/c2ccc3ccccc3[n+]2CCCS(=O)(=O)[O-])C=Cc2cc(C)ccc21	DT40 TDP1 CPT inconclusive, DT40 TDP1 no CPT inconclusive
Cc1ccnc(NC(c2cc(C)ccc2O)c2ccc3cccnc3c2O)c1 (stereo not given)	DT40 TDP1 CPT inconclusive, DT40 TDP1 no CPT 10.3µM (no result: RORgamma inh, IL-1B inflam inh, Gal4-VP16 FLuc, ELG1 DNA repair)
O=c1c(O)c(-c2ccc(O)cc2)oc2cc(O)ccc12	DT40 TDP1 CPT 27µM, DT40 TDP1 no CPT 30µM (no result: IL-1B inflam inh, ELG1 DNA repair)
